# Source: PubChem BioAssay
# Sampled rows, rich in hits. Any-hit rate of the full collection: about 7.5%.
# ELG1 genotox: genotoxicity induction in ELG1-luciferase HEK293T cells; HEK293T ELG1-luciferase reporter, luminescence, 16 h; actives 1.3% (n = 330,000); Potency, µM (highest dose often 46 µM), for the others: at the top dose activity change, positive = activation, hits mostly activators; further: % of control where 0% means no effect; nearly all actives have a fitted effect of over 60% in size
#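 16 hr compound incubation (37 °C, 5% CO2) of HEK293T cells carrying luciferase-tagged ELG1; luciferase then measured by ONE-Glo luminescence after 30 min at RT.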
# KinaseGlo FLuc: blocks Kinase-Glo luciferase, a counter-screen artifact; Q27757; Kinase-Glo luciferase, ATP luminescence, 8 min; Potency, µM (top dose mostly 38.3 µM), without a hit: at the highest dose activity change, negative = inhibition, actives largely listed as inhibitors; actives 0.28% (n = 200,000); AID 1379; further: on the % scale 0 is the no-effect control and ±100 the full control effect; nearly all actives have a fitted effect of over 60% in size
#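 Inhibition of Kinase-Glo luciferase light generation was assessed at 10 uM ATP in pH 7.2 imidazole buffer, with luminescence measured after eight minutes at ambient temperature.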
# NPC1 prom act: NPC1 promoter activation; Huh7 NPC1 promoter luciferase reporter, 24 h; Potency, µM (doses to about 9.22 µM), inactives show top-dose activation, actives largely listed as activators; actives 2.4% (n = 320,000); AID 485313; further: % of control where 0% means no effect; nearly all actives have a fitted effect of over 60% in size
#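 Readout is luciferase luminescence, reflecting NPC1 promoter activation in stably transfected Huh7 cells after 24 h compound exposure at 37 °C in reduced-serum medium with 10% FBS.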
# SMN2 splice enh: enhancers of SMN2 splice variant expression | HEK293 SMN2-luciferase splicing reporter, luminescence, 30-36 h | Potency, µM (titrated, usually from 46.1 µM), inactives show at the top dose activity change, positive = activation, usual class: activators | AID 1458 | actives 2.8% (n = 210,000); further: % of control where 0% means no effect; nearly all actives have a fitted effect of over 55% in size
#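 HEK293 cells carry an SMN2 minigene-luciferase reporter in which exon 7 inclusion puts luciferase in frame. Cells were seeded at 2000 cells/well, attached for 10-12 hours, then exposed to compounds for 30-36 hours at 37C before ONE-Glo luminescence.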
# Rab9 promoter act: activates the Rab9 promoter; Huh7 Rab9 promoter-luciferase reporter, luminescence, 24 h; Potency, µM (titrated, usually from 9.22 µM), for the others: top-dose activation, negative = inhibition, hits mostly activators; actives 2.8% (n = 320,000); further: % of control where 0% means no effect; nearly all actives have a fitted effect of over 60% in size
#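 Cell-based reporter: Huh7 stable for Rab9 promoter-driven luciferase, plated in reduced-serum medium with 10% FBS at 1500 cells/well, compound-treated 24 h at 37 °C, luminescence read after 10 min reagent.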
# FLuc modulator: firefly luciferase modulation, counter-screen for miR-21 project. P08659. actives 6.9% (n = 360,000). Potency, µM (doses to about 57.5 µM), inactives show at the top dose activity change, negative = inhibition, usual class: inhibitors. AID 588342. purified FLuc, Km substrates, luminescence inhibition;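 further: plate controls were vehicle for no effect and reference inhibitor for full effect; nearly all actives have a fitted effect of over 55% in size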
# Target sequence (P08659 whole entry, looked up): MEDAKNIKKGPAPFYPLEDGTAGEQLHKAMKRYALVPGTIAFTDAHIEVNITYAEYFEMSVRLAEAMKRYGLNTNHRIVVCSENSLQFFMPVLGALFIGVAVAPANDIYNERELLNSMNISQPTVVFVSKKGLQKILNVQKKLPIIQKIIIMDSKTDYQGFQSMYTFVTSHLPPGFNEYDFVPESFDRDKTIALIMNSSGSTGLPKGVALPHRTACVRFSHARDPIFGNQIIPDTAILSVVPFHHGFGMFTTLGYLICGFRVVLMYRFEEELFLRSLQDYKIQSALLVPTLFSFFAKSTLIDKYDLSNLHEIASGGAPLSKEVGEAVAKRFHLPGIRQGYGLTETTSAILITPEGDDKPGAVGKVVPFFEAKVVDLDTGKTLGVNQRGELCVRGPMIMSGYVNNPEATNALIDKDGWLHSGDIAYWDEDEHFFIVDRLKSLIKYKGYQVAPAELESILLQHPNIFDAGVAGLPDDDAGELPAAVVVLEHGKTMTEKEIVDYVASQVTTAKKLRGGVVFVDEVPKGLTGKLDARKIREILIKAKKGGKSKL
#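 Purified P. pyralis luciferase (10nM final) with 10uM D-luciferin and 10uM ATP (Km levels) in 50mM Tris acetate pH 7.5, 10mM Mg acetate, 0.01% Tween-20, 0.05% BSA; qHTS 6-point titration, ~60 µM downward; luminescence read.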
# * hit, by the source's call; ? = inconclusive; · = no result shown; [ ] = another dose, or the depositor's remark. The call rests on the fitted dose curve; in most records, active means well fitted curve in the direction sought with a large enough effect; inconclusive means small, poorly fitted or top-dose-only effect, or another doubt; inactive means no such curve, though single readings can be large; an effect the other way counts as inactive or inconclusive. Potency means the concentration at half of the fitted maximal effect.
SMILES,ELG1 genotox,KinaseGlo FLuc,NPC1 prom act,SMN2 splice enh,Rab9 promoter act,FLuc modulator
O=C1c2cccnc2C(=O)N1c1cccc(-c2nc3ccccc3o2)c1,3%,-2%,1%,1%,-7%,3.8µM*
O=C(O)C(=O)/C(=C\c1ccccc1)c1ccc2ccccc2n1,9.2µM*,8%,3%,·,2%,-19%
c1ccc2nc3c(nc2c1)OCC1CCCCN31 (stereo not drawn),?,·,4.5µM*,·,2.5µM*,3.8µM*
CCC(Oc1ccccc1C)C(=O)N1CCCN(C)CC1 (stereo not drawn),-1%,·,3%,·,-3%,5%
CC(=O)c1ccc(NC(=O)Cc2cccs2)cc1,?,·,2.8µM*,·,2.5µM*,?
COc1ccc(-c2cc(C(=O)Nc3ccc4c(c3)OCO4)no2)cc1OC,18%,·,-1%,-6%,-2%,0%
Nn1c(SCC(=O)Nc2ccc(Oc3ccccc3)cc2)nnc1C1CC1,-7%,-2%,-1%,-14%,8%,?
O=C(Nc1ccc2c(c1)OCCO2)C1CC(c2ccccc2Cl)=NO1 (stereo not drawn),6%,·,4µM*,·,4µM*,19µM*
COc1ccc(C(=O)CSc2nccn2C)c(OC)c1,?,·,4µM*,·,3.5µM*,13µM*
Cc1nc(SCC(=O)Nc2ccccc2Cl)cc(-c2ccccc2)n1,·,·,·,·,·,-15%
C(=C\c1ccccc1)/C=N/Nc1nc2ccccc2s1,?,2%,1.6µM*,14µM*,1.3µM*,2.4µM*
CC1=C(C(=O)Nc2ccccc2)C(c2ccccc2C)n2nc(SCC(=O)c3ccc(C)cc3)nc2N1 (stereo not drawn),·,·,·,·,·,-7%
COCc1c(CCl)cnc(C)c1O,5%,1%,-2%,·,4%,17µM*
COc1ccc2[nH]cc(CCN=C(NC(=O)c3ccccc3F)Nc3nc(C)cc(C)n3)c2c1,·,·,·,35µM*,·,1%
CC(C)N(Cc1ccccc1)C(=O)C1CCCN(c2ncnc3onc(-c4ccc(F)cc4)c23)C1 (stereo not drawn),·,·,·,·,·,-2%
O=S(=O)(NC1CCC(CNS(=O)(=O)c2c(F)cccc2F)CC1)c1ccc2c(c1)OCCO2 (stereo not drawn),·,·,-4%,·,0%,0%
O=C(NC1CCCC1)c1cc(-c2cccc(Cl)c2)on1,18µM*,·,2.8µM*,·,2.8µM*,15µM*
COCCN1Cc2cccc(C(=O)Nc3cccc(OC)c3)c2C1=O,2%,3%,-1%,-32%,10%,-16%
O=C(CSc1ccccc1)N1CCN(c2ccccc2)CC1,8%,1%,17%,?,20%,?
COc1ccc(C(=O)O/N=C(\N)c2ccccc2Cl)cc1OC,?,·,-1%,·,-2%,?
Cc1cccc(CSc2ccc(-c3ccco3)nn2)c1,?,-2%,?,?,?,12µM*
CC(=O)Nc1sc2c(c1C(N)=O)CCCC2,-1%,-3%,-2%,5%,9%,3%
Cc1ccsc1/C=C1\CCc2ccccc2C1=O,?,10µM*,?,10µM*,0.79µM*,0.19µM*
CC(Oc1ccc2c(c1)oc(=O)c1ccccc12)C(=O)NC(Cc1c[nH]c2ccc(O)cc12)C(=O)O (stereo not drawn),5%,·,1%,·,0%,27µM*
Cc1nc(-c2cccc(NC(=O)c3ccc(-n4cccn4)cc3)c2)cs1,-3%,·,-1%,·,-7%,6.7µM*
SMILES,ELG1 genotox,KinaseGlo FLuc,NPC1 prom act,SMN2 splice enh,Rab9 promoter act,FLuc modulator
Cc1cc(=O)n(CC(=O)N2CCCc3ccccc32)c2c1c(C)nn2-c1cccc(F)c1,·,·,·,·,·,-1%
O/N=C/c1ccc2ccccc2c1,3%,0%,10%,·,-13%,-20%
Cc1ccc(C)c(OCC(=O)Nc2cccc(S(=O)(=O)NC3=NCCCCC3)c2)c1,-14%,·,-1%,·,2%,-1%
Clc1ccc(-c2cccs2)nn1,16%,2%,-1%,6%,28%,1%
CCc1ccc(C2=CC(c3cccc(OC)c3OC)n3c(nc4ccccc43)N2)cc1 (stereo not drawn),·,·,·,·,·,4.3µM*
COCCn1c(C)cc(C(=O)COC(=O)c2ccc[nH]c2=O)c1C,?,-26%,?,-9%,?,3µM*
CN(C)c1ccc(CNC(=O)c2cnc3sc(N4CCOCC4)nn3c2=O)cc1,·,·,·,·,·,-4%
Cc1ccc(C(=O)Nc2ccccc2C(=O)NC(CC(=O)O)C(=O)O)cc1 (stereo not drawn),5%,-1%,17%,-1%,12%,15µM*
CCn1c(C)nc2cc(C(=O)N/N=C/c3ccccc3C)ccc21,?,-4%,1.8µM*,16µM*,1.1µM*,11µM*
O=C(/C=C/c1ccc(O)cc1)c1ccc(NC2=C(N3CCCCC3)C(=O)c3ccccc3C2=O)cc1,-6%,-12%,-35%,-99%,-29%,7.6µM*
Cc1ccc(C(=O)NCCn2cc(SCC(=O)Nc3cc(C)on3)c3ccccc32)cc1,?,-1%,0%,-66%,?,5.4µM*
COc1cccc(NC(=O)Cn2c(=O)n(-c3ccccc3)c(=O)c3c4c(sc32)CCCC4)c1,·,·,·,6%,·,0%
Cn1c2ccccc2c2c(C(=O)NCC3CCCO3)cn(C3CCCC3)c(=O)c21 (stereo not drawn),3%,-1%,-4%,-45%,-4%,17µM*
N/C(=N\OC(=O)COc1ccc2ccccc2c1Br)c1ccccn1,?,0%,?,?,?,21µM*
CCCCCNc1nc(-c2ccccc2)cs1,7.3µM*,-6%,4µM*,20%,2.8µM*,1.9µM*
Cc1ccc2oc(C(=O)N(Cc3ccccc3F)C3CCS(=O)(=O)C3)c(C)c2c1 (stereo not drawn),·,·,·,-14%,·,-13%
Cc1ccc(C(=O)O)cc1NC(=S)NC(=O)c1ccc(-c2ccc(Cl)cc2)o1,2%,·,-1%,·,-2%,?
O=C(CCC1CCCC1)Nc1ccc(Br)cn1,20%,3%,?,?,2.2µM*,-4%[2.3 µM]
COC(=O)c1ccc(NC(=O)CCn2cnnn2)cc1,·,·,·,·,·,0%
CCN(CC)CCN(C(=O)Cn1nnc(-c2ccc(C)o2)n1)C(C(=O)NC(C)(C)C)c1cccs1 (stereo not drawn),1%,-6%,-3%,·,13%,-1%
Cc1ccc(C(=O)N2CCN(c3ccc(F)cc3)CC2)cc1NC(=O)c1nsc2ccccc12,·,·,·,·,·,-4%
COCC(C)Nc1ncnc2c1cnn2-c1cccc(Cl)c1 (stereo not drawn),·,·,·,·,·,13µM*
